Several values for one entry are separate records, joined by “and”; a condition that tells them apart may be missing. Equal values may be shown once. Values without a mark were called inactive. How the calls were made is not given here. Positions of bridges follow the written chain, without caps; N, C: chain ends. Non-standard residues stand in square brackets, D forms with d. Residues, ends and D or L forms follow the SMILES beside them. *: point of attachment. Octanoyl(6-Me) = CCC(C)CCCCC(=O)*; Dab = NCC[CH](N)C(=O)O
Columns and labels:
[1] = system: Aerobactin synthetase IucA (Klebsiella pneumoniae hvKP1); assay: IucA enzyme inhibition, primary screen, biochemical, Spectrum library (AID 1346200); conditions: malachite green pyrophosphate, A620, at 8 µM, active compounds read low;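 further: 100% = wells without compound and 0% = wells lacking enzyme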
[2] = system: Aerobactin synthetase IucA (Klebsiella pneumoniae, hypervirulent); assay: biochemical IucA inhibition screen of LOPAC library by absorbance (AID 1346212); conditions: IucA enzyme assay, absorbance (OD) readout; active compounds read low;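 tested at 8 µM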;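 further: 100% = no compound wells and 0% = no enzyme wells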

SMILES	activity remaining [1]	remaining activity [2]
C[n+]1cccc(C(=O)[O-])c1	92.7%	
O=c1c(-c2ccc(O)cc2)coc2c(C3O[C@H](CO)[C@@H](O)[C@H](O)[C@H]3O)c(O)ccc12 (stereo partly drawn)	105%	
CC(C)CC1C(=O)N2CCC[C@H]2C2(O)O[C@](NC(=O)C3C=C4c5cccc6[nH]c(Br)c(c56)C[C@H]4N(C)C3)(C(C)C)C(=O)N12 (stereo partly drawn)	113%	
CC(=O)OC1CCC2(C)C3CC(=O)C4(C)C(CC5OC6(CCC(C)CO6)[C@@H](C)C54)C3CC[C@H]2C1 (stereo partly drawn)	102%	
COc1cc(NS(=O)(=O)c2ccc(N)cc2)ncn1	92.3%	
COc1ccc(-c2coc3cc(O)ccc3c2=O)cc1	109%	
COc1c(Cl)ccc(Cl)c1C(=O)O	108%	
COC(=O)C[C@@H]1C2(C)C(=O)[C@@H](CC3C2CC[C@]2(C)C3CC(=O)O[C@H]2c2ccoc2)[C@H](OC(C)=O)C1(C)C (stereo partly drawn)	109%	
COC(=O)C[C@H]1C(C)(C)C(=O)[C@@H]2CC3=C4CC(=O)O[C@@H](c5ccoc5)[C@]4(C)CCC3C1(C)C2=O (stereo partly drawn)	102%	
CN(C)C(=N)N=C(N)N	120%	
CC(=O)NCc1c(I)c(NC(C)=O)c(I)c(C(=O)O)c1I	98.7%	
COC(=O)C1=C(C)NC(C)=C(C(=O)OCC(C)C)C1c1ccccc1[N+](=O)[O-] (stereo not drawn)	118%	
COc1cc(-c2coc3cc(OC)c(OC)c(OC)c3c2=O)cc(OC)c1OC	121%	
CC(=O)OC[C@@]1(O)C[C@@]23CCC4c5ccoc5CC[C@]4(C)C2CC[C@@H]1C3 (stereo partly drawn)	119%	
O=C1OC(c2ccc(O)cc2)(c2ccc(O)cc2)c2ccccc21	115%	
COC(=O)C1=CO[C@@H](C)[C@@H]2CN3CC[C@@]4(C(=O)Nc5ccccc54)[C@H]3CC12 (stereo partly drawn)	101%	
CC(=O)N[C@@H](CCC(=O)O)C(=O)O	92.3%	
COc1cc(/C=C/C(=O)O)ccc1O	100%	
CCC(C)CCCCC(=O)NC(CCN)C(=O)NC(C(=O)NC(CCN)C(=O)NC1CCNC(=O)C(C(C)O)NC(=O)C(CCN)NC(=O)C(CCN)NC(=O)C(CC(C)C)NC(=O)C(Cc2ccccc2)NC(=O)C(CCN)NC1=O)C(C)O (stereo not drawn) ({Octanoyl(6-Me)}-[Dab]T[Dab][Dab][Dab]FL[Dab][Dab]T; lactam 4-C; configuration not given here)	121%	
CC1=CC2C(CC1=O)C(C)=CCC2C(C)C (stereo not drawn)	104%	
CCC(C)C(NC)C(=O)O (stereo not drawn)	116%	
C=CC(C1=CC(=O)C(OC)=CC1=O)c1ccccc1 (stereo not drawn)	113%	
CC12CCC3c4ccc(OCc5ccccc5)cc4CCC3C1C[C@@H](O)[C@@H]2O (stereo partly drawn)	119%	
CCC(C(N)=O)c1ccccc1 (stereo not drawn)	119%	

SMILES	activity remaining [1]	remaining activity [2]
NC(C(=O)O)C(O)C(=O)O (stereo not drawn)	97.5%	
Cc1cc(=O)[nH]c(=S)[nH]1	95.7%	
CCN1CCN(c2cc3c(cc2F)c(=O)c(C(=O)O)cn3C2CC2)CC1	100%	
CC(=O)Oc1c(-c2ccccc2)oc2c(CC=C(C)C)c3c(c(OC(C)=O)c2c1=O)C=CC(C)(C)O3	98.4%	
COC1=CC(=O)C=C(OC)C1=O	99.1%	
CCC(=O)O[C@H](CC(=O)O)C[N+](C)(C)C	107%	
Cc1ncc([N+](=O)[O-])n1CCO	75.6%	
COc1cc(O)c(C(C)=O)c(OC)c1	104%	
O=c1[nH]c(=O)n(C2C[C@@H](O)[C@@H](CO)O2)cc1F (stereo partly drawn)	120%	
O=C1C=CC2=C3c4cc(O)c(O)cc4C[C@@]3(O)COC2=C1	120%	
CC(=O)Oc1ccccc1C(=O)Oc1ccccc1C(=O)O	97.5%	
NC(N)=NS(=O)(=O)c1ccc(N)cc1	98.6%	
CC(=O)O[C@H]1CC[C@@]2(C)C(CC[C@]3(C)C2C(=O)C=C2C4[C@@H](C)[C@H](C)CC[C@]4(C(=O)O)CC[C@]23C)C1(C)C (stereo partly drawn)	113%	
CCN(CCCc1ccccc1)CCCc1ccccc1	109%	
CC(=O)/C=C\[C@@H]1[C@@]2(C)CCCC(C)(C)C2CC[C@@]1(C)O (stereo partly drawn)	95.5%	
CC(=O)[C@H]1CCC2C3C[C@H](C)C4=CC(=O)CC[C@]4(C)C3[C@@H](O)C[C@@]21C (stereo partly drawn)	101%	
C=C(C)[C@H]1COc2cc3oc(=O)ccc3cc2O1	118%	
COc1cc(O)c(C)c(O)c1	112%	
COc1cc(OC)cc(OC)c1	117%	
CC(=O)Nc1c(I)cc(I)c(C(=O)O)c1I	119%	
Cc1nnc(NS(=O)(=O)c2ccc(N)cc2)s1	113%	
COC(=O)N/N=C/c1c[n+]([O-])c2ccccc2[n+]1[O-]	109%	
CCCCCCCCCCCCCCCC(=O)OC/C=C(C)/C=C/C=C(C)/C=C/C1=C(C)CCCC1(C)C	89%	
C/C1=C/CC(C)(C)/C=C/C/C(C)=C/CC1	122%	

SMILES	activity remaining [1]	remaining activity [2]
CCC(=O)O[C@H]1CCC2C3CCc4cc(O)ccc4C3CC[C@@]21C (stereo partly drawn)	101%	
C[C@@H]1CCC2[C@](C)(CO)[C@@H](O)CC[C@]2(C)[C@@]12CC[C@@](CO)(CCO)O2 (stereo partly drawn)	113%	
CCC[C@@H]1C[C@@H](C(=O)N[C@H]([C@H]2O[C@H](SC)[C@H](O)[C@@H](O)[C@H]2O)[C@H](C)O)N(C)C1	111%	
COc1ccc2cc3[n+](cc2c1OC)CCc1cc2c(cc1-3)OCO2	86.3%	
C=C[C@@H](C1=CC(=O)C(OC)=C(OC)C1=O)c1ccccc1	128%	
C=CC[C@@H]1/C=C(\C)C[C@H](C)C[C@H](OC)[C@H]2O[C@@](O)(C(=O)C(=O)N3CCCC[C@H]3C(=O)O[C@H](/C(C)=C/[C@@H]3CC[C@@H](O)[C@H](OC)C3)[C@H](C)[C@@H](O)CC1=O)[C@H](C)C[C@@H]2OC	105%	
CC(C)C1=CC2=CCC3[C@](C)(CCC[C@]3(C)C(=O)O)C2CC1 (stereo partly drawn)	94.8%	
Cc1cccc2c3c(ccc12)C1=C(C(=O)C3=O)C(C)CO1 (stereo not drawn)	114%	
C=Cc1c(C)/c2[n-]/c1=C\c1[n-]c(c(CC)c1C)/C=c1\[n-]c3c(c1C)C(=O)C(C(=O)[O-])C=3c1[n-]c(c(C)c1CCC(=O)[O-])\C=2.[Cu].[Na+].[Na+] (stereo not drawn)	77.9%	
C=CCCCCCCCCCCCc1ccco1	99.3%	
C=C(C)[C@H]1CC=C(C(=O)O)CC1	120%	
C/C=C(/C)C(=O)O[C@@H]1[C@H](OC(C)=O)[C@@]2(CO)C(CC1(C)C)C1=CCC3[C@@]4(C)CC[C@H](O[C@@H]5O[C@H](C(=O)O)[C@@H](O[C@@H]6O[C@H](CO)[C@@H](O)[C@H](O)[C@H]6O)[C@H](O)[C@H]5O[C@@H]5O[C@H](CO)[C@@H](O)[C@H](O)[C@H]5O)[C@](C)(CO)C4CC[C@@]3(C)[C@]1(C)C[C@H]2O (stereo partly drawn)	119%	
O=C(/C=C(\O)c1ccccc1)c1ccccc1O	120%	
COc1cc([C@H]2Oc3cc([C@H]4Oc5cc(O)cc(O)c5C(=O)[C@@H]4O)ccc3O[C@@H]2CO)ccc1O	122%	
Cc1cccc(C)c1NC(=O)C1CCCCN1C (stereo not drawn)	123%	
CON=C1C[C@]2(C[C@@H]3C[C@@H](C/C=C(\C)C[C@@H](C)/C=C/C=C4\CO[C@@H]5[C@H](O)C(C)=C[C@@H](C(=O)O3)[C@]45O)O2)O[C@H](/C(C)=C/C(C)C)[C@H]1C	93.8%	
COc1ccc(-c2oc3c(CC=C(C)C)c(O[C@@H]4O[C@H](CO)[C@@H](O)[C@H](O)[C@H]4O)cc(O)c3c(=O)c2O[C@@H]2O[C@@H](C)[C@H](O)[C@@H](O)[C@H]2O)cc1	121%	
CCCCCCOc1ccccc1C(N)=O	96.8%	
CC1=CC(=O)c2ccccc2C1=O	117%	
Cc1cccc(C(=O)O)c1O	91.3%	
Cc1cc(=O)c2c(O)cc(O)c(C)c2o1	99.3%	
CC(C)c1c(O)c(-c2cc3c(c(C(C)C)c2O)CCC2C(C)(C)CCC[C@]32C)cc2c1CCC1C(C)(C)CCC[C@]21C (stereo partly drawn)	102%	
CN(C)CCCO[C@H]1[C@@H](C(O)CO)OC2OC(C)(C)O[C@@H]21 (stereo partly drawn)	95%	
CCCc1c(OCCCCc2nn[nH]n2)ccc(C(C)=O)c1O	112%	

SMILES	activity remaining [1]	remaining activity [2]
CC(C)CCCC(C)C1CCC2C3C[C@@H](O)[C@@]4(O)C[C@@H](O)CC[C@]4(C)C3CC[C@]12C (stereo partly drawn)	123%	
COc1ccc(/C=C/C(=O)c2cc(O)ccc2O)cc1	87.4%	
CCCCCc1c2c(cc(O)c1C(=O)O)OC(=O)c1c(cc(OC)cc1C(=O)CCCC)O2	121%	
C=CC(C1=CC(=O)C=CC1=O)c1ccccc1 (stereo not drawn)	119%	
COc1cc2c(cc1OC)-c1cc3ccc(OC)c(OC)c3c[n+]1CC2	97.8% and 112%	
Oc1ccc(O)cc1	121%	105%
NC(N)=NC(=O)c1nc(Cl)c(N)nc1N	118%	105%
CNCCC=C1c2ccccc2CCc2ccccc21	122%	113%
Cc1cnc(NC(=O)C2=C(O)c3ccccc3S(=O)(=O)N2C)s1	118%	120%
NS(=O)(=O)c1cc(C(=O)O)c(NCc2ccco2)cc1Cl	105%	97.8%
O=c1cc(-c2ccc(O)cc2)oc2cc(O)cc(O)c12	113%	107%
CC(=O)CCCCn1c(=O)c2c(ncn2C)n(C)c1=O	82.4%	123%
CC(C[N+](C)(C)C)OC(N)=O (stereo not drawn)	116%	114%
N[C@@H](C(=O)N[C@@H]1C(=O)N2C(C(=O)O)=C(Cl)CS[C@H]12)c1ccccc1	103%	120%
O=[N+]([O-])c1cccc2c(Br)[nH]nc12	118%	110%
Cc1ccccc1C(OCCN(C)C)c1ccccc1 (stereo not drawn)	100%	117%
CC(COc1ccccc1)N(CCCl)Cc1ccccc1 (stereo not drawn)	107%	109%
CN1CCN(CC(=O)N2c3ccccc3C(=O)Nc3cccnc32)CC1	117%	94.6%
Oc1cc(O)c2c(c1)O[C@H](c1ccc(O)c(O)c1)[C@@H](O)C2	93%	106%
CC(N=C(NC#N)Nc1ccncc1)C(C)(C)C (stereo not drawn)	105%	92.7%
O=C(CCc1ccc(O)cc1)c1c(O)cc(O)cc1O	105%	79.2%
O=C(O)c1cccnc1C(=O)O	89.1%	116%
NS(=O)(=O)c1cc2c(cc1Cl)NCNS2(=O)=O	103%	102%
COc1cc2nc(N3CCN(C(=O)C4CCCO4)CC3)nc(N)c2cc1OC (stereo not drawn)	119%	102%

SMILES	activity remaining [1]	remaining activity [2]
CCCNC(=O)NS(=O)(=O)c1ccc(Cl)cc1	118%	103%
CCN(CC)CCNC(=O)c1cc(Cl)c(N)cc1OC	88.1%	101%
Cc1nc2ccccn2c(=O)c1CCN1CCC(C(=O)c2ccc(F)cc2)CC1	120%	101%
O=C(/C=C/c1ccc(O)c(O)c1)OCCc1ccccc1	78.8%	105%
Fc1ccc([C@@H]2CCNC[C@H]2COc2ccc3c(c2)OCO3)cc1	108%	121%
CC(=O)Oc1ccccc1C(=O)O	109%	118%
CN1C(C(=O)Nc2ccccn2)=C(O)c2ccccc2S1(=O)=O	115%	109%
CCCN(CCC)CCc1cccc2c1CC(=O)N2	98.7%	80.8%
C[N+](C)(C)CCCCCC[N+](C)(C)C	122%	99.1% and 87%
CC(=O)OC(C)C[N+](C)(C)C (stereo not drawn)	80.8%	119%
CN(C)CCCN1c2ccccc2Sc2ccc(C(F)(F)F)cc21	108%	97%
CCN(CC)CCCC(C)Nc1ccnc2cc(Cl)ccc12 (stereo not drawn)	93%	122%
CN1CCN2c3ccccc3Cc3ccccc3C2C1 (stereo not drawn)	119%	120%
COc1ccc(C2CNC(=O)C2)cc1OC1CCCC1 (stereo not drawn)	120%	91.4%
c1ccc([C@H]2CN3CCSC3=N2)cc1	117%	112%
COc1cc2c(c(OC)c1OC)-c1ccc(OC)c(=O)cc1[C@@H](NC(C)=O)CC2	115%	112%
CN(C)CCCN1c2ccccc2CCc2ccccc21	107%	90.4%
O=C1c2c(O)ccc(O)c2C(=O)c2c(NCCNCCO)ccc(NCCNCCO)c21	107%	110%
CSc1ccc2c(c1)N(CCC1CCCCN1C)c1ccccc1S2 (stereo not drawn)	116%	91.4%
O=C(/C=C/c1ccc(O)cc1)c1ccc(O)cc1O	98.7%	93.6%
NCCCNCCSP(=O)(O)O	113%	108%
CCOC(=O)N1CCC(=C2c3ccc(Cl)cc3CCc3cccnc32)CC1	116%	112%
O=C(C1CCCCC1)N1CC(=O)N2CCc3ccccc3C2C1 (stereo not drawn)	123%	104%
COc1cc2nc(N3CCN(C(=O)c4ccco4)CC3)nc(N)c2cc1OC	127%	84.9%

Source: PubChem BioAssay
